# Experimental data taken from paper PMC11006913.
# Assays:
# Experiment in all cases: PBM; 200 nM protein, PBS
# Conditions in all cases: dsDNA, one strand shown
# HOXB9 [1] = biological target: HOXB9 (Homo sapiens, UniProt P17482 171-250, T197M)
# HOXB9 [2] = biological target: HOXB9 (Homo sapiens, UniProt P17482 171-250)
# HOXB9 [3] = biological target: HOXB9 (Homo sapiens, UniProt P17482 171-250, R186Q)
# HOXC9 = HOXC9 (Homo sapiens, UniProt P31274 178-260, R222W)
# HOXB6 = HOXB6 (Homo sapiens, UniProt P17509 132-218, K202E)
# ALX3 [4] = biological target: ALX3 (Homo sapiens, UniProt O95076 139-225, N203S)
# ALX3 [5] = biological target: ALX3 (Homo sapiens, UniProt O95076 139-225, N203Q)
# ALX3 (Homo sapiens, UniProt O95076 139-225, N203Q), sequence (O95076 139-225 N203Q): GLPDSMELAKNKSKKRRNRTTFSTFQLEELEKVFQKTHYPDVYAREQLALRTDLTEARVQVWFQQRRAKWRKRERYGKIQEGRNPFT
# HOXB9 (Homo sapiens, UniProt P17482 171-250), sequence (P17482 171-250): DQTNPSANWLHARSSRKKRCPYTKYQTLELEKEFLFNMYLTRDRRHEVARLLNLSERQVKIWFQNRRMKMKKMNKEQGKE
# HOXB9 (Homo sapiens, UniProt P17482 171-250, T197M), sequence (P17482 171-250 T197M): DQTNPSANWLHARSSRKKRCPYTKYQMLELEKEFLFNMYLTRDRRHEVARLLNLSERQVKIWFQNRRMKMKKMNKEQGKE
# HOXB9 (Homo sapiens, UniProt P17482 171-250, R186Q), sequence (P17482 171-250 R186Q): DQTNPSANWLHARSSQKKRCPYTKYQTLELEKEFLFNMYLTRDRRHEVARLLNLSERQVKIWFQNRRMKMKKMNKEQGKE
# ALX3 (Homo sapiens, UniProt O95076 139-225, N203S), sequence (O95076 139-225 N203S): as the sequence (O95076 139-225 N203Q) above, with Q65S counted along it
# HOXC9, sequence (P31274 178-260 R222W): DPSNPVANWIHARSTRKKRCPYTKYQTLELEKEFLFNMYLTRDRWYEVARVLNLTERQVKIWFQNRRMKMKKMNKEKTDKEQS
# HOXB6, sequence (P17509 132-218 K202E): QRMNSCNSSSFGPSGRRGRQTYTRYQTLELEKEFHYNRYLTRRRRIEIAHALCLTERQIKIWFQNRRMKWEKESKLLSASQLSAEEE
sequence,measurement,setting,value
TCCCGGGA,binding signal,HOXB9 [1],"8.9 upbm affinity estimate (log intensity, higher = more binding, comparable within an allelic series)"
same,binding signal,HOXB9 [2],"8.93 upbm affinity estimate (log intensity, higher = more binding, comparable within an allelic series)"
same,binding signal,HOXB9 [3],"8.89 upbm affinity estimate (log intensity, higher = more binding, comparable within an allelic series)"
ACCGGCAG,binding signal,HOXB9 [1],"8.5 upbm affinity estimate (log intensity, higher = more binding, comparable within an allelic series)"
same,binding signal,HOXB9 [2],"8.43 upbm affinity estimate (log intensity, higher = more binding, comparable within an allelic series)"
same,binding signal,HOXB9 [3],"8.48 upbm affinity estimate (log intensity, higher = more binding, comparable within an allelic series)"
CCCAGGCC,binding signal,HOXB9 [1],"8.39 upbm affinity estimate (log intensity, higher = more binding, comparable within an allelic series)"
same,binding signal,HOXB9 [2],"8.27 upbm affinity estimate (log intensity, higher = more binding, comparable within an allelic series)"
same,binding signal,HOXB9 [3],"8.29 upbm affinity estimate (log intensity, higher = more binding, comparable within an allelic series)"
same,binding signal,HOXC9,"9.62 upbm affinity estimate (log intensity, higher = more binding, comparable within an allelic series)"
ATAAATTG,binding signal,HOXB6,"10 upbm affinity estimate (log intensity, higher = more binding, comparable within an allelic series)"
same,binding signal,ALX3 [4],"8.68 upbm affinity estimate (log intensity, higher = more binding, comparable within an allelic series)"
GCGCGGCA,binding signal,ALX3 [5],"7.82 upbm affinity estimate (log intensity, higher = more binding, comparable within an allelic series)"
same,binding signal,ALX3 [4],"7.83 upbm affinity estimate (log intensity, higher = more binding, comparable within an allelic series)"
AGGTCTGG,binding signal,HOXB9 [1],"8.53 upbm affinity estimate (log intensity, higher = more binding, comparable within an allelic series)"
same,binding signal,HOXB9 [2],"8.57 upbm affinity estimate (log intensity, higher = more binding, comparable within an allelic series)"
same,binding signal,HOXB9 [3],"8.64 upbm affinity estimate (log intensity, higher = more binding, comparable within an allelic series)"
CTCCCGCC,binding signal,HOXB9 [1],"8.4 upbm affinity estimate (log intensity, higher = more binding, comparable within an allelic series)"
same,binding signal,HOXB9 [2],"8.4 upbm affinity estimate (log intensity, higher = more binding, comparable within an allelic series)"
same,binding signal,HOXB9 [3],"8.4 upbm affinity estimate (log intensity, higher = more binding, comparable within an allelic series)"
CGGCGCCA,binding signal,HOXB9 [1],"8.53 upbm affinity estimate (log intensity, higher = more binding, comparable within an allelic series)"
same,binding signal,HOXB9 [2],"8.36 upbm affinity estimate (log intensity, higher = more binding, comparable within an allelic series)"
same,binding signal,HOXB9 [3],"8.51 upbm affinity estimate (log intensity, higher = more binding, comparable within an allelic series)"
CGTAGGCC,binding signal,HOXB9 [1],"8.47 upbm affinity estimate (log intensity, higher = more binding, comparable within an allelic series)"
same,binding signal,HOXB9 [2],"8.61 upbm affinity estimate (log intensity, higher = more binding, comparable within an allelic series)"
same,binding signal,HOXB9 [3],"8.63 upbm affinity estimate (log intensity, higher = more binding, comparable within an allelic series)"
CGTCCGAC,binding signal,HOXB9 [1],"8.56 upbm affinity estimate (log intensity, higher = more binding, comparable within an allelic series)"
same,binding signal,HOXB9 [2],"8.39 upbm affinity estimate (log intensity, higher = more binding, comparable within an allelic series)"
same,binding signal,HOXB9 [3],"8.45 upbm affinity estimate (log intensity, higher = more binding, comparable within an allelic series)"
GTGGCGGA,binding signal,HOXB9 [1],"8.44 upbm affinity estimate (log intensity, higher = more binding, comparable within an allelic series)"
same,binding signal,HOXB9 [2],"8.58 upbm affinity estimate (log intensity, higher = more binding, comparable within an allelic series)"
same,binding signal,HOXB9 [3],"8.61 upbm affinity estimate (log intensity, higher = more binding, comparable within an allelic series)"
CCCCTCGA,binding signal,HOXB9 [1],"8.73 upbm affinity estimate (log intensity, higher = more binding, comparable within an allelic series)"
same,binding signal,HOXB9 [2],"8.55 upbm affinity estimate (log intensity, higher = more binding, comparable within an allelic series)"
same,binding signal,HOXB9 [3],"8.57 upbm affinity estimate (log intensity, higher = more binding, comparable within an allelic series)"
GTCCGGCA,binding signal,HOXB9 [1],"8.68 upbm affinity estimate (log intensity, higher = more binding, comparable within an allelic series)"
same,binding signal,HOXB9 [2],"8.51 upbm affinity estimate (log intensity, higher = more binding, comparable within an allelic series)"
same,binding signal,HOXB9 [3],"8.52 upbm affinity estimate (log intensity, higher = more binding, comparable within an allelic series)"
CCTGCGGC,binding signal,HOXB9 [1],"8.26 upbm affinity estimate (log intensity, higher = more binding, comparable within an allelic series)"
same,binding signal,HOXB9 [2],"8.14 upbm affinity estimate (log intensity, higher = more binding, comparable within an allelic series)"
same,binding signal,HOXB9 [3],"8.19 upbm affinity estimate (log intensity, higher = more binding, comparable within an allelic series)"
CAATCAAC,binding signal,HOXB9 [1],"9.17 upbm affinity estimate (log intensity, higher = more binding, comparable within an allelic series)"
same,binding signal,HOXB9 [2],"9.95 upbm affinity estimate (log intensity, higher = more binding, comparable within an allelic series)"
same,binding signal,HOXB9 [3],"9.93 upbm affinity estimate (log intensity, higher = more binding, comparable within an allelic series)"
GAGCGCAA,binding signal,HOXB9 [1],"8.55 upbm affinity estimate (log intensity, higher = more binding, comparable within an allelic series)"
same,binding signal,HOXB9 [2],"8.29 upbm affinity estimate (log intensity, higher = more binding, comparable within an allelic series)"
same,binding signal,HOXB9 [3],"8.48 upbm affinity estimate (log intensity, higher = more binding, comparable within an allelic series)"
CGTGGCTC,binding signal,HOXB9 [1],"8.5 upbm affinity estimate (log intensity, higher = more binding, comparable within an allelic series)"
same,binding signal,HOXB9 [2],"8.18 upbm affinity estimate (log intensity, higher = more binding, comparable within an allelic series)"
same,binding signal,HOXB9 [3],"8.26 upbm affinity estimate (log intensity, higher = more binding, comparable within an allelic series)"
CGAAGGAC,binding signal,HOXB9 [1],"8.68 upbm affinity estimate (log intensity, higher = more binding, comparable within an allelic series)"
same,binding signal,HOXB9 [2],"8.57 upbm affinity estimate (log intensity, higher = more binding, comparable within an allelic series)"
same,binding signal,HOXB9 [3],"8.58 upbm affinity estimate (log intensity, higher = more binding, comparable within an allelic series)"
AGCGCGCC,binding signal,HOXB9 [1],"8.57 upbm affinity estimate (log intensity, higher = more binding, comparable within an allelic series)"
same,binding signal,HOXB9 [2],"8.53 upbm affinity estimate (log intensity, higher = more binding, comparable within an allelic series)"
same,binding signal,HOXB9 [3],"8.54 upbm affinity estimate (log intensity, higher = more binding, comparable within an allelic series)"
